MEKK3 PB1 HTS: raises or lowers MEK5 binding to the human MEKK3 PB1 domain | bead-based flow cytometry, Alexa488-MEK5 binding to MEKK3; actives lie on both sides; 0 = blocked by unlabeled MEK5, 100 = vehicle | binding response (% of control), % at 10 µM | actives 1.4% (n = 290,000);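 active = binding response more than 3 SD above or below the average of its plate-row segment, actives on both sides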;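 note: Alexa488 bead fluorescence after subtracting the streptavidin-only scavenger bead signal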
MEKK2wt PB1 HTS: raises or lowers MEK5 binding to wildtype human MEKK2 PB1 domain. AID 1531. actives 1.1% (n = 290,000). bead flow cytometry, Alexa488-MEK5 binding to MEKK2 WT; actives lie on both sides. binding response (% of control), % at 10 µM; in the data active = binding response below about 67% or above about 130%
CendR NRP1 mod: alters CendR peptide binding to human NRP-1. inhibition, % at 25 µM. actives 0.85% (n = 360,000). O14786. FAM-RPARPAR peptide binding to NRP-1, fluorescence polarization. AID 602438;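 active = inhibition or corrected inhibition above about 18%, plus a signal ratio from 0.5 to 1.5, limit read from the data, passing the limit was not always enough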
Target sequence (O14786 whole entry, looked up): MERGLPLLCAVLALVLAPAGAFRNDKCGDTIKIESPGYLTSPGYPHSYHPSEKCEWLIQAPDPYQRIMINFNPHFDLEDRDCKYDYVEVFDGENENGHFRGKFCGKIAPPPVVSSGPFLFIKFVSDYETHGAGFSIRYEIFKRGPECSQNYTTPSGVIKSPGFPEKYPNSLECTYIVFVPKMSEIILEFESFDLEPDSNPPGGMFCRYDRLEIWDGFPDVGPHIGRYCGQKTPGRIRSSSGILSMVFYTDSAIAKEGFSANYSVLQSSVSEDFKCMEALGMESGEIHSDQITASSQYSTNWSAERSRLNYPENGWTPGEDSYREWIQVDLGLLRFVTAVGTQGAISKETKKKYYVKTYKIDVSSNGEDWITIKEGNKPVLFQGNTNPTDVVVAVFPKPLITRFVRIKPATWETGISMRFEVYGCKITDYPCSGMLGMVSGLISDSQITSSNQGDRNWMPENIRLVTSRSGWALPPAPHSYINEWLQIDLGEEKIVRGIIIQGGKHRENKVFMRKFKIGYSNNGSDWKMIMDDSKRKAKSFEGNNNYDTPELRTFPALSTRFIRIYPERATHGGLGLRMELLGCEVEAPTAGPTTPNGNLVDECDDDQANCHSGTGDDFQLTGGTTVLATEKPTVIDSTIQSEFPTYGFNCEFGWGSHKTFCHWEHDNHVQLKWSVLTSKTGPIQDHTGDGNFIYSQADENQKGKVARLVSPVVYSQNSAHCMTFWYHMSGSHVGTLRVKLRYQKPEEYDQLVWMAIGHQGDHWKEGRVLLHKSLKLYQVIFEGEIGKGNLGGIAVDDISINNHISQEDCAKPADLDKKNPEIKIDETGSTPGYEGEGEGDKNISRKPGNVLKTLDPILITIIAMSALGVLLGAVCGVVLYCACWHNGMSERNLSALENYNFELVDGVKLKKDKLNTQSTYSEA
MEKK2mut PB1 HTS: signal of MEK5 binding to mutant human MEKK2 PB1 domain; bead flow cytometry, Alexa488-MEK5 binding to MEKK2 mutant; percent response, % at 10 µM; actives 0.35% (n = 290,000); in the data active = percent response above about 24%, passing the limit was not always enough
SKN-1 block: C. elegans SKN-1 inhibition. C. elegans VP596 Pgst-4::GFP/RFP ratio, acrylamide-induced, 24 h. inhibition, % at 21.8 µM. actives 0.49% (n = 360,000). AID 624304;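 active = interference check ratio from 0.5 to 1.5 plus GFP to RFP signal ratio inhibition reaching or exceeding a fixed threshold, cut at about 30% in these data, passing the limit was not always enough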
MEKK2wt confirm: raises or lowers MEK5 binding to wildtype human MEKK2, retest. binding response (% of control), % at 10 µM. bead flow cytometry, Alexa488-MEK5 binding to MEKK2 WT; actives lie on both sides. actives 2.4% (n = 5,900). shares compounds with MEKK3 PB1 HTS; in the data active = binding response below about 16% or above about 210%; inactive = in between
MEKK2mut-MEK5: signal of MEK5 binding to mutant human MEKK2, retest. shares compounds with MEKK3 PB1 HTS. bead flow cytometry, Alexa488-MEK5 binding to MEKK2 mutant. percent response, % at 10 µM. actives 2% (n = 5,900); in the data active = percent response mostly above about 71%, no sharp cut-off; inactive = mostly below about 38%;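 note: higher means compound restores mutant binding toward wildtype level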
MEKK3 confirm: confirmation of inhibitors of MEK5 binding to human MEKK3 | shares compounds with MEKK3 PB1 HTS | bead flow cytometry, Alexa488-MEK5 binding to MEKK3; active compounds read low | binding response (% of control), % at 10 µM | actives 1.8% (n = 5,900) | AID 1894;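 active = binding response below 72% of control, or above a set upper limit, though filed actives all read lower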;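 note: 100% = DMSO only wells and 0% = binding blocked by excess unlabeled MEK5; lower values mean stronger disruption of MEK5 binding to MEKK3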
* hit, by the source's call; . = not tested or not shown; ! = not active in a repeat; [ ] = another dose, or the depositor's remark. A selection: hits, their analogues and other compounds. The true share with any hit is near 3.2%.

SMILES | MEKK3 PB1 HTS | MEKK2wt PB1 HTS | CendR NRP1 mod | MEKK2mut PB1 HTS | SKN-1 block | MEKK2wt confirm | MEKK2mut-MEK5 | MEKK3 confirm
OCCNCCc1c[nH]c2ccc(OCc3ccccc3)cc12 | 109 | 164* | 5 | 31* | -9 | 167 | 30 | 108
Cc1cccc(C)c1-n1nnnc1C(C1CC1)N1CCC(n2c(=O)[nH]c3ccccc32)CC1 (configuration not stated) | . | . | 15 | . | 11 | . | . | .
CC[n+]1c(SC)ccc2cc(OC)ccc21 | 175* | 108 | 0 | 1 | 3 | 107 | 5 | 103
OCCNc1c2c(nc3ccccc13)CCCC2 | 0.0*[inhibitor] | 0.0*[inhibitor] | 4 | -42 | 12 | 104 | -2 | 104
CCOC(=O)c1c(C)[nH]c(C)c1C(=O)C(Cc1ccccc1)N(C)C (configuration not stated) | 102 | 110 | 2 | 5 | -1 | . | . | .
Clc1cccc(CNCCc2c[nH]c3ccccc23)c1 | 104 | 120 | 2 | 19 | -7 | . | . | .
O=c1[nH]c(=S)n(CCC2=CCCCC2)c(O)c1C=NCc1cccnc1 | 102 | 99 | -1 | 3 | 9 | . | . | .
COc1cccc(CNCCc2c[nH]c3ccccc23)c1OC | 107 | 147* | -1 | 44 | 7 | 114 | 3 | 103
C[C@]12CC[C@@H](O)C[C@@H]1CC[C@@H]1[C@@H]2CC[C@]2(C)C(=O)[C@H](O)C[C@@H]12 | . | . | -6 | . | 9 | . | . | .
COC(=O)C1=C(c2ccc(F)cc2OCc2ccccc2)C[C@@H]2CC[C@H]1N2C(=O)NCc1ccc([N+](=O)[O-])cc1 | . | . | -8 | . | 4 | . | . | .
COC(=O)C1=C(c2cccc(OC)c2OC)C[C@@H]2CC[C@H]1N2C(=O)NCc1ccccc1 | 99 | 101 | 16 | 2 | -4 | . | . | .
CN1C(=O)C(=Cc2cn(CC(=O)N3CCCC3)c3ccccc23)C(=O)N(C)C1=O | 104 | 107 | 6 | 8 | -5 | . | . | .
O=C1N(c2ccccc2)C(c2cccnc2)N2CCCN12 (configuration not stated) | 76 | 77 | 3 | -24 | 8 | . | . | .
CCCC1(CC(C)CC)C(=O)NC(=O)NC1=O (configuration not stated) | . | . | -5 | . | 22 | . | . | .
O=C(N/N=C/c1c(O)n(CCC2=CCCCC2)c(=S)[nH]c1=O)c1ccccc1 | 154* | 108 | -36 | 0 | 2 | 99 | -2 | 104
Cc1ccc(S(=O)(=O)N(C)N=O)cc1 | . | . | 1 | . | 6 | . | . | .
O=C(N/N=C/c1c(O)n(CCC2=CCCCC2)c(=O)[nH]c1=O)c1ccccc1 | 149* | 111 | 0 | 1 | -17 | 100 | -1 | 104
CCOC(=O)C1(c2ccccc2)CCN(CCC(=O)Nc2ccc(OC)cc2)CC1 | . | . | 1 | . | 3 | . | . | .
COc1ccc(CN2CC3CC(C2)c2cccc(=O)n2C3)cc1OC (configuration not stated) | 93 | 106 | -9 | 9 | 11 | . | . | .
Cc1ccc2c(c1)=NC(=O)/C(=C/c1c(O)[nH]c(=O)[nH]c1=O)C=2 | 105 | 107 | -10 | 3 | -16 | . | . | .
O=C1N(c2cccc(Cl)c2)C(c2cccnc2)N2CCCN12 (configuration not stated) | 74*[inhibitor] | 77 | 13 | -11 | 18 | 101 | -1 | 103
N#CC12c3ccccc3C(=O)N1Cc1cnnn1-c1ccccc12 (configuration not stated) | . | . | 11 | . | 5 | . | . | .
CCOc1cc2c(cc1OCC)-n1cccc1C(c1ccc(C(C)C)cc1)NC2 (configuration not stated) | 103 | 141* | 5 | 20 | 8 | 145 | 22 | 107
O=C(/C=C/c1ccc(Cl)cc1)NC(=S)N1C[C@H]2C[C@H](C1)c1cccc(=O)n1C2 | 97 | 95 | 13 | -5 | -3 | . | . | .
COc1ccc(OC)c(N2C(=O)/C(=C/c3ccco3)C(=O)NC2=S)c1 | 85 | 66*[inhibitor] | . | -25 | . | 98 | 2 | 100
SMILES | MEKK3 PB1 HTS | MEKK2wt PB1 HTS | CendR NRP1 mod | MEKK2mut PB1 HTS | SKN-1 block | MEKK2wt confirm | MEKK2mut-MEK5 | MEKK3 confirm
Cc1cc(OC(=O)c2cccs2)c2c3c(c(=O)oc2c1)CCCC3 | 151* | 108 | -2 | 0 | -7 | 100 | -3 | 101
C[n+]1c2ccccc2nc2ccc(NCCO)cc21 | 85 | 95 | 14 | 0 | 87 | . | . | .
CC[C@@H]1C(=O)OC[C@@H]1Cc1cncn1C | 88 | 55*![inhibitor] | -5 | 4 | -17 | 99 | -5 | 99
COc1ccc(C(CC(=O)N2CCC3(CC2)OCCO3)NS(=O)(=O)c2ccc(C)cc2)cc1 (configuration not stated) | 78*[inhibitor] | 88 | -7 | -11 | -6 | 102 | 7 | 105
CCC(C)N1C(=O)/C(=C\c2cnc(N(C)C)nc2)C(=O)NC1=S (configuration not stated) | 101 | 96 | 2 | -1 | 12 | . | . | .
CCN(CC)c1ccc(CN(C)CCc2ccc(OC)c(OC)c2)cc1 | 115 | 135* | 5 | 24* | 12 | 114 | 7 | 107
CCC(C)N1C(=O)/C(=C\c2cc3c4c(c2)CCCN4CCC3)C(=O)NC1=S (configuration not stated) | 76 | 6.0*[inhibitor] | -88 | -5 | 31 | 58 | -24 | 87
O=c1cccc2n1CC1CC2CN(Cc2ccc3c(c2)OCO3)C1 (configuration not stated) | 2.0*[inhibitor] | -1.0*[inhibitor] | -4 | -27 | 7 | 109 | 16 | 109
COc1ccc(N2C(=O)/C(=C/c3cc(C)n(-c4ccc(C)cn4)c3C)C(=O)NC2=S)c(OC)c1 | 51 | 33*[inhibitor] | -16 | -20 | 8 | 85 | -5 | 98
CCOc1cc(C2C(C#N)=C(N)Oc3c2c(=O)oc2ccccc32)ccc1OC(=O)c1cccs1 (configuration not stated) | 129* | 100 | -16 | 0 | 7 | 94 | -1 | 102
CCOC(=O)C1(c2ccccc2)CCN(CCC(C#N)(c2ccccc2)c2ccccc2)CC1 | 101 | 136* | -10 | 6 | -6 | 132 | 27 | 103
O=c1[nH]c(O)c(/C=C2/C=CC(c3cc(Cl)ccc3Cl)=N2)c(=O)[nH]1 | 109 | 63*[inhibitor] | -94 | 1 | 8 | 66 | -14 | 95
Cc1cccc(OP(N)(=O)Oc2cccc(C)c2)c1 | 132* | 120 | 8 | 29 | 0 | 92 | -12 | 97
CN1CC=C(/C=C/c2ccc(-c3ccccc3)cc2)CC1 | 110 | 167* | . | 10 | . | 163 | 30 | 104
COc1ccc(-c2cc(-c3ccccc3)[n+](C)c(-c3ccccc3)c2)cc1 | 103 | 99 | 4 | -1 | 7 | . | . | .

Compound activity as filed in PubChem BioAssay.
